The whole screen tested about 5,500 compounds, of which about 2,000 (36%) were called active. About 18% were inconclusive and are not listed. Rule as the data show it: active = normalized growth mostly below about 0.91 (no sharp cut-off); inconclusive = no clear call, values can overlap the other calls; inactive = mostly above about 0.92. Some of the results follow.
Assay: chemical genetic growth profiling, strain panel (AID 1159580);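 also: tested at 20 µM; growth read once vehicle control cultures reached saturation at 30 °C; 1 = growth at the plate median or of vehicle wells; lower values mean less growth of the strain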
Settings: S. cerevisiae deletion strains, growth OD

Measured: normalized growth

CCCCCCCCCCCCCCC[C@H](O)[C@H](N)CO
inactive: locus YAL013W, strain DEP1, stronger effect = lower value 0.976 | locus YAL040C, strain CLN3, stronger effect = lower value 1.05 | locus YCL061C, strain MRC1 (second series), stronger effect = lower value 0.987 | locus YDR363W, strain ESC2, stronger effect = lower value 0.99 | locus YER002W, strain NOP16, stronger effect = lower value 1.03 | locus YGR078C, strain PAC10, stronger effect = lower value 1.01 | locus YMR307W, strain GAS1, stronger effect = lower value 1.01 | locus YNL224C, strain SQS1, stronger effect = lower value 0.928 | locus YPL055C, strain LGE1, stronger effect = lower value 1.02 | locus YPL241C, strain CIN2, stronger effect = lower value 0.998
active: locus YNL128W, strain TEP1, stronger effect = lower value 0.222 | locus YNL175C, strain NOP13, stronger effect = lower value 0.643 | locus YNL197C, strain WHI3, stronger effect = lower value 1.12 [resistant] | locus YOR083W, strain WHI5 (second series), stronger effect = lower value 0.811
